# Source: article PMC7862700, “An all-to-all approach to the identification of sequence-specific readers for epigenetic DNA modifications on cytosine”
# Columns and labels:
# Assay in all cases: DAPPL (digital affinity profiling via proximity ligation, sequencing); 10 mM Tris-HCl pH 7.5, 50 mM NaCl, 1 mM DTT, 4% glycerol, room temperature, 30 min; GST-TFs on glutathione beads, 16-mer random dsDNA library, 0.1% formaldehyde crosslink after washing; high values mean tight binding
# Details in all cases: protein: recombinant; tags: N-terminal GST; dsDNA, one strand shown
# ELK4 = target: T1, ELK4 (Homo sapiens, UniProt P28324-2 1-405)
# T1 sequence: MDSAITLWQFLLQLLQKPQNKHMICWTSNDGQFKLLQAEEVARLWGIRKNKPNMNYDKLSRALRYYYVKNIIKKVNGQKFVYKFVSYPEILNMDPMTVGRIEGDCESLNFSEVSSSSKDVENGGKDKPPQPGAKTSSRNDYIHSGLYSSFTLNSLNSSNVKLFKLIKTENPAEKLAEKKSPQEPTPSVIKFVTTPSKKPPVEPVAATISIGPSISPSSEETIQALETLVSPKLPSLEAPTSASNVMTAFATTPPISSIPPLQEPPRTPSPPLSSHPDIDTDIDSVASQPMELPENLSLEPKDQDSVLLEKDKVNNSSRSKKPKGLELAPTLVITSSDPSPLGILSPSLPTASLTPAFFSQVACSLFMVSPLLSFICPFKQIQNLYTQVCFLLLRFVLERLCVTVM
# Procedure, shortened: (§1)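 Human transcription factors fused to GST were expressed in yeast, captured on glutathione beads, given DNA barcodes and pooled with a GST-only negative control. Pools were incubated with 200 nmole of a 16-mer random double-stranded DNA library in Tris/NaCl/DTT/glycerol buffer at room temperature for 30 min. They were then washed, crosslinked with 0.1% formaldehyde, proximity-ligated (BsaI/T4 ligase, 1 h, 37 °C), PCR-amplified and sequenced on an Illumina NextSeq500. Binding signal is each 6-mer's read frequency for a factor divided by its frequency for the GST control.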
# ETV2 = target: T2, ETV2 (Homo sapiens, UniProt O00321 1-342)
# T2 sequence: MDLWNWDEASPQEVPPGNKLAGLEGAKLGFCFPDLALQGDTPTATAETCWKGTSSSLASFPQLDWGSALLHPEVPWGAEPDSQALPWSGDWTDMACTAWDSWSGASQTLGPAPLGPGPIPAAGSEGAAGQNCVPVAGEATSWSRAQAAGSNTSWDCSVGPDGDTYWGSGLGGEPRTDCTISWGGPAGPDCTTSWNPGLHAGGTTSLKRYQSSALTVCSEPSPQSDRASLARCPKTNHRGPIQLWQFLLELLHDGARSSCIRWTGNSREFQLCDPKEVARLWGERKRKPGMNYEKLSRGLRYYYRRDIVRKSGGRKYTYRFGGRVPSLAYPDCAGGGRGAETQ
# Procedure, shortened: as §1
# ETV1 = ETV1 (Homo sapiens, UniProt P50549 1-477)
# Procedure, shortened: as §1
# ERF = target: T3, ERF (Homo sapiens, UniProt P50548 1-548)
# T3 sequence: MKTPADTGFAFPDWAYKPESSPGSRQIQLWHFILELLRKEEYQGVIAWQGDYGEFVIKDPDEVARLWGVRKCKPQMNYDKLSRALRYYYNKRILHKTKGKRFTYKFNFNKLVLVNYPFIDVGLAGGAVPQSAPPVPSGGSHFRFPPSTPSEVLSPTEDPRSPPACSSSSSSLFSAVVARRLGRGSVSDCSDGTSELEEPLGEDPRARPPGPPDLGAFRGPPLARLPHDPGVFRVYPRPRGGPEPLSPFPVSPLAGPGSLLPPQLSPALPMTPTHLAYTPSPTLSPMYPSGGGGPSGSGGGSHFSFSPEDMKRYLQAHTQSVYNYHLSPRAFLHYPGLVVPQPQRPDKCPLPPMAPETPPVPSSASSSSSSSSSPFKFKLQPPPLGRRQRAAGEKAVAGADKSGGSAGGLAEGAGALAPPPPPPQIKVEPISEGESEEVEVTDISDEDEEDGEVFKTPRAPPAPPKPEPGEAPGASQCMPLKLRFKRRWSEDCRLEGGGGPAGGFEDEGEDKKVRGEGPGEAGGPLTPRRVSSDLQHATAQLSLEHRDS
# Procedure, shortened: as §1
# ETV3L = target: T4, ETV3L (Homo sapiens, UniProt Q6ZN32 1-361)
# T4 sequence: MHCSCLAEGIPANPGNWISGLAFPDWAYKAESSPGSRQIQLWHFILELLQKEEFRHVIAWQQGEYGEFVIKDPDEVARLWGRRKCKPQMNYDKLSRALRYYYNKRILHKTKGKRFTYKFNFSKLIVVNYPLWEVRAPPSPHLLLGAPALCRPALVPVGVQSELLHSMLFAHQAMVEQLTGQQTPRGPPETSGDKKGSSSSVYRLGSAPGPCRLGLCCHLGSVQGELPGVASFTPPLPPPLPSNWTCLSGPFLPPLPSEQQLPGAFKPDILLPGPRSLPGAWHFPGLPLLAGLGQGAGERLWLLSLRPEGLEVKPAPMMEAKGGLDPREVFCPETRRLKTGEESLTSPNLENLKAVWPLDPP
# Procedure, shortened: as §1
# ETS2 = target: T5, ETS2 (Homo sapiens, UniProt P15036 1-469)
# T5 sequence: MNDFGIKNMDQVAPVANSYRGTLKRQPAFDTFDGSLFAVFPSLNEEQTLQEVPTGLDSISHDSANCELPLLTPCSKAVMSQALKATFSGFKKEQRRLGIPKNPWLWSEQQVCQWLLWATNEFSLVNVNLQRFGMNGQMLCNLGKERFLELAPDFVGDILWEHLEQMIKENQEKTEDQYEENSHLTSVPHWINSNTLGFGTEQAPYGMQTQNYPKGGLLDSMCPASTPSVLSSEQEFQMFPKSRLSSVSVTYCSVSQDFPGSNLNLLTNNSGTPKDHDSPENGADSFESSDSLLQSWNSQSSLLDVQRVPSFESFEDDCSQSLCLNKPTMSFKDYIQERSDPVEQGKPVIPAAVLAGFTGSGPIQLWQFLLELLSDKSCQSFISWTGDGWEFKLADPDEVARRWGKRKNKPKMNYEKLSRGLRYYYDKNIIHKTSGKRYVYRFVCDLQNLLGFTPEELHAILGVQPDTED
# Procedure, shortened: as §1
# SPDEF = target: T6, SPDEF (Homo sapiens, UniProt O95238 1-335)
# T6 sequence: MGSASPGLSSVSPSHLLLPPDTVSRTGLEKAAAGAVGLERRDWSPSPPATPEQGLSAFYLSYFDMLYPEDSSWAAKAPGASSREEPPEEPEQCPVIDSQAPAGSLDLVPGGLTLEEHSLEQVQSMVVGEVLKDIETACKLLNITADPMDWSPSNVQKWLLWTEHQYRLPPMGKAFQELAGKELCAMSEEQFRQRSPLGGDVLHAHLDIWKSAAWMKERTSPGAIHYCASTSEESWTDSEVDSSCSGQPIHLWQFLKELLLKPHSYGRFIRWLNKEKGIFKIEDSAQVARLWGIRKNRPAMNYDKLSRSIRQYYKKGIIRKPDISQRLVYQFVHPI
# Procedure, shortened: as §1
# ETV7 = target: T7, ETV7 (Homo sapiens, UniProt Q9Y603 1-341)
# T7 sequence: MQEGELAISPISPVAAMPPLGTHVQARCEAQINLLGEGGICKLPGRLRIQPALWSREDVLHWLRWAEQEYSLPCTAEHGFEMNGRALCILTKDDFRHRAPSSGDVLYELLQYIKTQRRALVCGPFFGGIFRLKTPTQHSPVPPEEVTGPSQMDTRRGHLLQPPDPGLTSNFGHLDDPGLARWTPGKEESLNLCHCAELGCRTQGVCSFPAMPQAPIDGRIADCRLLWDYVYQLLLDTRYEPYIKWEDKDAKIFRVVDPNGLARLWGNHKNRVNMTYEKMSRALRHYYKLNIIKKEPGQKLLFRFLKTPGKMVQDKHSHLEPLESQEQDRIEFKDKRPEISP
# Procedure, shortened: as §1
# ETV3 = target: T8, ETV3 (Homo sapiens, UniProt P41162-2 1-143)
# T8 sequence: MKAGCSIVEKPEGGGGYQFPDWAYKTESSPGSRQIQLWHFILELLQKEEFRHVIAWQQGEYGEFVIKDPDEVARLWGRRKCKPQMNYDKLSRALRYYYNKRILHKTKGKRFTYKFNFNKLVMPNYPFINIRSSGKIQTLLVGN
# Procedure, shortened: as §1
# ETV1, sequence (P50549 whole entry): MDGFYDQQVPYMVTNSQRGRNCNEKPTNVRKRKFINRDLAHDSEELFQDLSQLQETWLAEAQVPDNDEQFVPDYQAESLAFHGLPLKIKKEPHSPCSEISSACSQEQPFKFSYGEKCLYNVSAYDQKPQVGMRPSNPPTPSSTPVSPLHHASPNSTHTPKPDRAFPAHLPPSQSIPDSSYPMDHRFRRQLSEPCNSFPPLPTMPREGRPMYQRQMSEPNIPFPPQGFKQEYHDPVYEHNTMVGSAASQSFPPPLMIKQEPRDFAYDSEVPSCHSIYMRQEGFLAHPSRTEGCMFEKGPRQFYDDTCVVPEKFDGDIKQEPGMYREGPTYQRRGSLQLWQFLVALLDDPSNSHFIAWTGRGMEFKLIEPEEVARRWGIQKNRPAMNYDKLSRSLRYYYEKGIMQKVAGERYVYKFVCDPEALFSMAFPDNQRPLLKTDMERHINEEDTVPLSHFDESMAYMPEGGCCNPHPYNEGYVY
sequence,measurement,setting,value
TGCAGC,binding signal,ELK4,"1.15 fold enrichment (6-mer frequency, TF over GST control)"
same,binding signal,ETV2,"1.12 fold enrichment (6-mer frequency, TF over GST control)"
same,binding signal,ETV1,"1.02 fold enrichment (6-mer frequency, TF over GST control)"
same,binding signal,ERF,"1.13 fold enrichment (6-mer frequency, TF over GST control)"
same,binding signal,ETV3L,"1.07 fold enrichment (6-mer frequency, TF over GST control)"
same,binding signal,ETS2,"1.1 fold enrichment (6-mer frequency, TF over GST control)"
same,binding signal,SPDEF,"1.15 fold enrichment (6-mer frequency, TF over GST control)"
same,binding signal,ETV7,"1.04 fold enrichment (6-mer frequency, TF over GST control)"
same,binding signal,ETV3,"1.05 fold enrichment (6-mer frequency, TF over GST control)"
